KDM5B inh: Primary screen for KDM5B Histone Demethylases FDH-coupled qHTS. Potency, µM (doses to about 57.7 µM), most hits filed as inhibitors. Lysine-specific demethylase 5B (Homo sapiens), Q9UGL1. 220,000 tested, 2.6% active. KDM5B demethylase, FDH-coupled NADH fluorescence (FDH is formaldehyde dehydrogenase). AID 1347165, 2019; active means well fitted inhibition curve with a large enough effect; further: 0% is about no effect; nearly all actives have a fitted effect of over 70% in size
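Measured: NADH fluorescence change, 30 min, RT. System: KDM5BΔAP 200 nM final, H3K4me3 peptide, α-KG, Fe(II), ascorbate, NAD⁺ plus FDH, pH 7.5 HEPES. Compounds: titrated, 10 min pre-incubation with enzyme.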
Starred values were filed as active, the others as inactive; i = inactive. Many of the other results were omitted from the sample, so hits are more common in it than they were. Potency means the concentration at half of the fitted maximal effect.

SMILES	KDM5B inh
Cc1cc(C(=O)NCC(=O)N2CCCCCNC(=O)CC2c2ccccc2)n(C)n1 (centres undefined)	i
COC(=O)CNC(=O)c1cc(-c2ccccc2OC)c2nncn2n1	i
CC(=O)N1N=C(c2c(-c3ccccc3)c3cc(Cl)ccc3n(C)c2=O)CC1c1cccs1 (centres undefined)	i
CCC(=O)N1CCc2c(sc3ncnc(NCCc4ccccc4)c23)C1	i
O=S(=O)(NCC1Cn2cccc2CN1Cc1cccnc1)c1ccc(F)cc1 (centres undefined)	28µM*
CCOC(=O)N1CCN(C(C(=O)O)c2c[nH]c3ccc(C)cc23)CC1 (centres undefined)	i
CC(=O)NCC(=O)N[C@@H]1CN(Cc2ccccc2)C[C@H]1CO	i
CS(=O)(=O)c1ccc2nc(NC(=O)Cc3ccc(Cl)cc3)sc2c1	i
Cc1ccc(S(=O)(=O)NC[C@H]2O[C@@H](CC(=O)N3CCN(c4ccccn4)CC3)[C@H](O)[C@@H]2O)cc1	28µM*
Oc1ccccc1C=Nc1ccc(Cl)cc1C(F)(F)F	i
O=C(NC1CCN(c2nc3ncccc3o2)CC1)c1ccccc1	35µM*
COc1cc(C(=O)CCN(C)C)cc(OC)c1OC	i
COc1ccc(Nc2nc(Nc3ccc(C)c(Cl)c3)c3nccnc3n2)cc1	i
O=C(OCCOc1cccc(Cl)c1)c1ccccc1C(=O)c1ccccc1	i
COC[C@@H]1CN(c2ncccn2)C[C@H]1C(=O)N(C)Cc1ccco1	18µM*
COc1ccc(-c2ccc3c(n2)c(=O)ncn3Cc2ccccc2)cc1OC	i
CC(C)(C)c1ccc(C(=O)Nc2ccc(F)c(Cl)c2)cc1	i
Cn1c(=O)c2nc(SCC(=O)Nc3ccc(F)cc3)n(C)c2n(C)c1=O	i
O=C(c1cccnn1)N1CCC2(CCCN(C3CCOCC3)C2=O)C1 (centres undefined)	i
CCCC12CN(C(=O)c3ccccc3)CC(C)(CN(C(=O)c3ccccc3)C1)C2=O	i
CCOc1ccccc1NC(=O)CSc1nnc(-n2nc(C)cc2C)n1N	i
CN(C)c1cccc(C(=O)NCC2CCN(c3cc(-c4ccccc4)[nH]n3)CC2)c1	25µM*
Cc1cc(C)c([S+](=O)([O-])c2nnn3c2nc(NC2CC2)c2ccccc23)c(C)c1	i
Cc1ccc(-c2ccc3c(n2)CN(C)C(=O)CO3)cc1	i
COCCn1cnc2ccc(N3CCCC3)nc2c1=O	32µM*
SMILES	KDM5B inh
CSCC(=O)Nc1ccc2n(c1=O)C[C@H]1C[C@@H]2CN(C(=O)c2ccc(-c3ccccc3)cc2)C1	i
COCCN1CC(CO)C2(CCN(C(=O)Cc3cccnc3)CC2)C1 (centres undefined)	i
COc1cc(C=O)c(Br)cc1OCCc1ccccc1	i
COc1ccc2[nH]c3c(c2c1)CCNC31CCN(C(=O)c2ccc(C)nc2)CC1	i
Cc1cc2ccccc2[nH]1	i
CCN1CCN(Cc2nc3c(c(=O)n(C)c(=O)n3C)n2CCCO)CC1	i
O=S1(=O)NC2(CCN(Cc3c[nH]c4ccccc34)C2)COc2ccncc21 (centres undefined)	i
O=C(NCCn1cccn1)C1CCC(=O)N(CC2CCCCC2)C1 (centres undefined)	i
CCc1ccc2c(CN(C)CCOc3ccc(C)cc3)cc(=O)oc2c1	i
Cc1c(C(=O)OCC(=O)NCC2CCCO2)sc2ccccc12 (centres undefined)	i
Cc1ccc(C(=O)c2sc(Nc3cccc(Cl)c3C)nc2N)cc1	i
O=C(c1cncc(N2CCCC(CCc3cccc(F)c3)C2)n1)N1CCCCC1 (centres undefined)	25µM*
CCCNC(=S)Nc1cc(Cl)c(Cl)cc1Cl	i
COc1ccc(C(=O)N2CCOCC3(CN(Cc4ccccc4)C3)C2)c(OC)n1	i
Cc1ccc(CNC(=S)NC(C)C(C)(C)C)cc1 (centres undefined)	i
N#CC1=C(N)Oc2c(oc(CO)cc2=O)C1c1cccc(Oc2ccccc2)c1 (centres undefined)	i
O=C(CCc1ncc(-c2ccccc2Cl)o1)NCc1ccc(Cl)cc1Cl	i
CCN(CC)c1cc(CCC(=O)NCCN2CCCCCC2)ccn1	28µM*
O=C(c1ccc2cc[nH]c2c1)N1CCCC(c2nn[nH]n2)C1 (centres undefined)	22µM*
CC(=O)Nc1ccc(-c2c(C(C)C)nn(-c3cccc(F)c3)c2OC(C)=O)cc1	i
COc1ccc(C2Cn3nnc(-c4nc(-c5ccccc5Cl)no4)c3CO2)cc1 (centres undefined)	i
COc1cccc(CNC(=O)Nc2ncc(-c3ccccc3)n2C)c1	i
COCCCNc1nc2c(c(=O)[nH]c(=O)n2C)n1CCc1ccc(OC)cc1	i
CCOc1cccc(CN2CCCC(COc3ccccc3C(=O)N3CCCC3)C2)c1 (centres undefined)	i
CCC1CCc2c(sc(NC(=O)COCC(=O)O)c2C(=O)NCc2ccccc2)C1 (centres undefined)	i
SMILES	KDM5B inh
Cc1ccnc(NC(=O)COc2c(C)[nH]ccc2=O)c1	i
CCCn1nnc(NCc2cccc(Cl)c2)n1	i
COc1ccccc1N1CCN(C(=O)c2noc(-c3ccc(C)cc3)n2)CC1	i
CC(=O)Nc1ccccc1-c1c(C)nn2c1N(C(=O)c1ccc(Oc3ccccc3)cc1)CCC2	i
Cc1cn2nc(C(=O)N3CCC(C(=O)NC4CCCCC4)CC3)cc2c(=O)[nH]1	i
CC(=O)c1cccc(NC(=O)CSc2nnc3ccc(-c4ccc(C)cc4)nn23)c1	i
O=C(Nc1ccccc1Cl)C1CCCN1c1nc2ncccc2o1 (centres undefined)	i
COC(=O)c1ccc(COC(=O)c2ccc(C(=O)OCc3ccc(C(=O)OC)o3)cc2)o1	i
O=S(=O)(c1cc(F)ccc1F)N1CCN(Cc2cccc3cccnc23)CC1	i
CCCNC(=O)N1CCc2c(sc3ncnc(N4CCN(C)CC4)c23)C1	28µM*
O=C(Cn1ccn2nc(-c3ccc(F)cc3)c(CO)c2c1=O)NCc1ccccc1Br	22µM*
Cc1ccc([S+](=O)([O-])c2nnn3c2nc(NCc2ccncc2)c2ccccc23)cc1C	89µM*
CC(C)(CNC(=O)C1(c2ccccc2)CC1)C(N)=O	i
CCOc1ccc(CC(=O)NCCn2ccn3nc(-c4ccc(C)cc4C)cc3c2=O)cc1	i
N#Cc1cccc(-c2n[nH]c3c2CC(=O)N(Cc2ccccc2)C3)c1	i
COc1ccc(CNC(=O)Cn2c(=O)c3c(ncn3C)n(C)c2=O)cc1	i
O=C(c1nc(-c2ccccc2)c2ccccn12)N1CCOCC1	40µM*
Cn1c(=O)[nH]c(=O)c2c1nc(Sc1nc3ccccc3[nH]1)n2CCCc1ccccc1	i
O=c1cc(-c2cccnc2)oc2c(-c3ccc(O)c(F)c3)nccc12	i
CC(C)NC(=O)c1cc(-c2ccc(S(C)(=O)=O)cc2)c2cnn(C)c2n1	89µM*
Cn1c(=O)c2c(nc(SCCCc3ccccc3)n2Cc2ccccc2)n(C)c1=O	i
CC(C)C(=O)Nc1ccc(C2(C(=O)NC3CC3)CCCCC2)cc1	i
O=C(N[C@H]1CCN2C(=O)N(c3cccc4nsnc34)C(=O)[C@@H]2C1)c1ccc(F)c(Cl)c1	32µM*
O=C(CCC1CCN(S(=O)(=O)c2cccc(F)c2)CC1)NCCN1CCOCC1	i

Compound activity: PubChem, National Center for Advancing Translational Sciences (NCATS)
